Measured values as given in PMC7819943, “Rice protein-binding microarrays: a tool to detect cis-acting elements near promoter regions in rice”.
Whole data set: some 35,000 sequences, median “fluorescence intensity (a.u.)” near 10,000, cut for the highest 2% near 52,000. The sample holds the highest values, similar sequences and a random draw of the others, so the mix is not that of the screen.

Target: T1, OsWOX13 (Oryza sativa, UniProt Q5QMM3 1-267)
T1 sequence: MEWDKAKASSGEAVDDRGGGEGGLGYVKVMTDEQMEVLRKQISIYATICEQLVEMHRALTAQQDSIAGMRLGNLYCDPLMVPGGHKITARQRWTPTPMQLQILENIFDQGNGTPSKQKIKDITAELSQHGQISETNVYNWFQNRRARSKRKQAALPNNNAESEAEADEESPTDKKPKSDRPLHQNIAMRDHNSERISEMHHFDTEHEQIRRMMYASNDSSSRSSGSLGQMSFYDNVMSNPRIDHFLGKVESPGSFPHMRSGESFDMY
Assay: protein-binding microarray (RPBM); PBS, 2% BSA, 51.3 ng/ul salmon testes DNA, 50 uM zinc acetate, 200 nM TF, 25 C, 1 h; high values mean tight binding
Details: protein: recombinant; tags: N-terminal polyhistidine and DsRed monomer fusion (pET32a); label: CyDye5-dUTP incorporated in the synthesized complementary strand; 3' TTTTT single-stranded linker to array surface; dsDNA, one strand shown
In short: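 Polyhistidine-tagged DsRed fusions of transcription factors, joined at the N-terminus, were expressed in E. coli BL21-CodonPlus and isolated on Ni–NTA. They were incubated at 200 nM for 1 h at 25 °C on a custom Agilent array, double-stranded and BSA-blocked, in PBS with 2% BSA, salmon testes DNA and 50 µM zinc acetate. The binding signal is per-feature fluorescence intensity (arbitrary units) read on an Axon 4000B scanner after washing.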

Row | Sequence | binding signal
1 | AAACTAACCAGGATCTGGTAATTGGAACGATCCCCATTCCCGGAGTCACCTAGTGCAG | 4390 fluorescence intensity (a.u.)
2 | CTCAGCCTGATTAATCGGAGATAATGAGTCTACGAATTTGCGGAGTCACCTAGTGCAG | 9790 fluorescence intensity (a.u.)
3 | GATATGAGTGACTAATTGACTTTGTGTTGATTTCGAGCAGCGGAGTCACCTAGTGCAG | 34600 fluorescence intensity (a.u.)
4 | AAAAGCACATGATTATATCTCATTTTATGGTCTTAGAGCACGGAGTCACCTAGTGCAG | 3350 fluorescence intensity (a.u.)
5 | TGATTTGATTTTCAGTTTTGCACCATGCGATCGATCGAGACGGAGTCACCTAGTGCAG | 4320 fluorescence intensity (a.u.)
6 | TGTATTTAATTAGTTTGACAGAAACAAATTTGCTCAGTTACGGAGTCACCTAGTGCAG | 37100 fluorescence intensity (a.u.)
7 | ATGATTGCTTAAGAATAATTGGTGACTTGCTACGAATGTGCGGAGTCACCTAGTGCAG | 51300 fluorescence intensity (a.u.)
8 | TGGATGATTGGTGAGATAGGTGTTCCTTATAATTATAGGGCGGAGTCACCTAGTGCAG | 54800 fluorescence intensity (a.u.)
9 | TTCGGTTTTATTTTAATTGACATTTTGGACAATGATACGGCGGAGTCACCTAGTGCAG | 27900 fluorescence intensity (a.u.)
10 | TTGCTAATGACGGATTAATTAGGCTTAATAAATTCGTCTCCGGAGTCACCTAGTGCAG | 33900 fluorescence intensity (a.u.)
11 | ATCAATCTCAATGGTTAAATGATTGATCTATCATAATTCACGGAGTCACCTAGTGCAG | 22100 fluorescence intensity (a.u.)
12 | CCCTCCATCCCCTCAGTCCACTCAATCACCACACCAGCCACGGAGTCACCTAGTGCAG | 3850 fluorescence intensity (a.u.)
13 | ATATAATAATAGATAGATAGATAGATAGATAGATAGATAGCGGAGTCACCTAGTGCAG | 49300 fluorescence intensity (a.u.)
14 | CTGACTTTGTCATACGTCTATGATTTGCCACTGACTTTATCGGAGTCACCTAGTGCAG | 4530 fluorescence intensity (a.u.)
15 | GGCAGTGACTAATTAACCTCACGGATGACAGGCGGCGAAACGGAGTCACCTAGTGCAG | 10300 fluorescence intensity (a.u.)
16 | TAGCTTAATTTGATTTCTATTTAAGACCTTGACATTAACGCGGAGTCACCTAGTGCAG | 24400 fluorescence intensity (a.u.)
17 | AATTAATCAGCCAATCACAATCTCTCAAACTACACGGACTCGGAGTCACCTAGTGCAG | 35500 fluorescence intensity (a.u.)
18 | GTTGATGGGCAGCTTAATTACGGCCCGCCTGTTTAGCCAACGGAGTCACCTAGTGCAG | 17500 fluorescence intensity (a.u.)
19 | CCTGCACAATCACTGGCTGATGCATCTGCAATGTCACCAACGGAGTCACCTAGTGCAG | 4350 fluorescence intensity (a.u.)
20 | CGCTTAATGACTTCACTTTGTCCTCGGATGATTTGCGTCCCGGAGTCACCTAGTGCAG | 11700 fluorescence intensity (a.u.)
21 | ACTGATTAGTGGATATGCTTTATATATGTAATTAGGATGCCGGAGTCACCTAGTGCAG | 53000 fluorescence intensity (a.u.)

Row | Sequence | binding signal
22 | CCGCACCTAAATTGATTGATTATTAATTTAACTGCCGCTCCGGAGTCACCTAGTGCAG | 65500 fluorescence intensity (a.u.)
23 | TTTAATTTTATGTTTTGATTTTAATCTATATCTCTTCTCTCGGAGTCACCTAGTGCAG | 22600 fluorescence intensity (a.u.)
24 | GCTGACAGGGACAATCGGATGGAGCAGAATGTCTGAACGTCGGAGTCACCTAGTGCAG | 11000 fluorescence intensity (a.u.)
25 | GAACTTTACCGAATTTGTAAATTAGATGTAAACTCATTTTCGGAGTCACCTAGTGCAG | 3580 fluorescence intensity (a.u.)
26 | GAAGTTGATTATGAGCTCTTGGATCTTTTGGCAGGTGCAACGGAGTCACCTAGTGCAG | 19400 fluorescence intensity (a.u.)
27 | TTCGTTCATCATCAATCAAAACATGGGACTATAAGGATTTCGGAGTCACCTAGTGCAG | 7300 fluorescence intensity (a.u.)
28 | CTTTGTCTTTGTTTCTTGTTGATTGCAGGATCAAATCAACCGGAGTCACCTAGTGCAG | 5330 fluorescence intensity (a.u.)
29 | GCAATCAATCAATCAATCATATATCCATATCAAATTAAGCCGGAGTCACCTAGTGCAG | 61800 fluorescence intensity (a.u.)
30 | CTCTAATGAATGTGCATGTTATGTTTCCAAATCTCACTAGCGGAGTCACCTAGTGCAG | 3850 fluorescence intensity (a.u.)
31 | AGAGATCGAGATTGACACACAACGTGGTTCACGCGTGCGCCGGAGTCACCTAGTGCAG | 23100 fluorescence intensity (a.u.)
32 | CTTAATTTGGCACTGCCCAAGAAAATTTTGACAAGTACTTCGGAGTCACCTAGTGCAG | 9440 fluorescence intensity (a.u.)
33 | CGATGATTGTTAGTATACACTATATGTATGGTGTTTATCCCGGAGTCACCTAGTGCAG | 40600 fluorescence intensity (a.u.)
34 | GATAACTGGTGTGGAGGCTGCGGCGTGGGTGGTAAAGCACCGGAGTCACCTAGTGCAG | 3220 fluorescence intensity (a.u.)
35 | ACTAATGACGGATTAATTAGGCTTAATAAATTCGTCTCGCCGGAGTCACCTAGTGCAG | 51500 fluorescence intensity (a.u.)
36 | GTCTCGATATAATTATGAATTTTGAAATATATAAACCCATCGGAGTCACCTAGTGCAG | 8250 fluorescence intensity (a.u.)
37 | ATTGATTGATCAAGACTGCATGGCAATACTCGACGTGCTGCGGAGTCACCTAGTGCAG | 64800 fluorescence intensity (a.u.)
38 | TATAATTGTTACTGTTAATTGAGGTGGGAAATACCAGGTGCGGAGTCACCTAGTGCAG | 53500 fluorescence intensity (a.u.)
39 | TGCTAGATTAAATTTTAAAACTATATTGTTCCTTTCATATCGGAGTCACCTAGTGCAG | 12400 fluorescence intensity (a.u.)
40 | TATAATAATTAAAACTCAATCAATCATACGTTAATAGCACCGGAGTCACCTAGTGCAG | 20000 fluorescence intensity (a.u.)
41 | GCACTAGTGATTGGAACAATATTAATTTCAGAAACATTGCCGGAGTCACCTAGTGCAG | 32700 fluorescence intensity (a.u.)
42 | TAGATAAATTACCCTAAAATCCTGTAAAACTTCTGCATTTCGGAGTCACCTAGTGCAG | 3350 fluorescence intensity (a.u.)
